Only some compounds are listed: those with a hit (about 6.9% of all), similar ones and a draw of the others.
Mdm2-MdmX inh = disrupts the human Mdm2-MdmX interaction. inhibition, % at 8 µM. 330,000 compounds, 3% hits. SaOS-2 split-luciferase Mdm2/MdmX complementation, luminescence;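 active means inhibition of at least 50% at 8 µM in the primary screen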
Target sequence (O15151 whole entry, looked up): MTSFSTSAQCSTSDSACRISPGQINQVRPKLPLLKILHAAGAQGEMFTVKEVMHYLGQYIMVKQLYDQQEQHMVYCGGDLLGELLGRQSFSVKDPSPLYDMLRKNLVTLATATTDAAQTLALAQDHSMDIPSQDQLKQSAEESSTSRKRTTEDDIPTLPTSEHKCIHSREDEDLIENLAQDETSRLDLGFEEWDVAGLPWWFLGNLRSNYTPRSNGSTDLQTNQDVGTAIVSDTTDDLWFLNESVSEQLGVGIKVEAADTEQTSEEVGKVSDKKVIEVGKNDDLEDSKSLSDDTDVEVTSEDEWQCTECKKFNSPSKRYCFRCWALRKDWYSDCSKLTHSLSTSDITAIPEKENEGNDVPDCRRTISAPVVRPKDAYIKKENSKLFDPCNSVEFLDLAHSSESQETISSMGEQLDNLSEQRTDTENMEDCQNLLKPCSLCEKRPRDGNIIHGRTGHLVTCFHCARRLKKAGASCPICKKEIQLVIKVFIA
Target sequence (Q00987 whole entry, looked up): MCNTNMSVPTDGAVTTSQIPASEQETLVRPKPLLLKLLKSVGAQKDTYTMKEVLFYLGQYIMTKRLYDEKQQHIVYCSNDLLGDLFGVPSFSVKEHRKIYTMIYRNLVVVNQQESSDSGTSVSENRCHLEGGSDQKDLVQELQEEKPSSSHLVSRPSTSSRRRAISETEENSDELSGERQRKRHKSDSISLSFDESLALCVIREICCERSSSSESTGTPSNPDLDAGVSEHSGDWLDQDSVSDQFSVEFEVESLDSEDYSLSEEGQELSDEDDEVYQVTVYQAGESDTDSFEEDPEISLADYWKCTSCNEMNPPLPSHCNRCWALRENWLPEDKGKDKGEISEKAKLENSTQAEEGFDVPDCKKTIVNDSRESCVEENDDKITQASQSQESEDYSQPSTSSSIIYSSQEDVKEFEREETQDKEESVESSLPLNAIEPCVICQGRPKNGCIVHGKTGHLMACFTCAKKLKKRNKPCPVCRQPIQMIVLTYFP
CSC inhib = cancer stem cell inhibition; cancer stem cell-like cells viability, luminescence; inhibition, % at 7.5 µM; 300,000 compounds, 1.1% hits; in the data active means inhibition above about 75%; tested in HMLE shEcad cells
SKKanGAS inh = SKKanGAS growth inhibition | S. pyogenes SKKanGAS, kanamycin growth, BacTiter-Glo, 6 h | inhibition, % at 7.5 µM | 300,000 compounds, 1.3% hits | AID 1662;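 active means mean replicate score, as percent of positive control median, at least 50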;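 further: strain carries kanamycin resistance gene driven by streptokinase promoter and grows in 40 µg/ml kanamycin; loss of luminescence reflects streptokinase promoter inhibition or plain growth inhibition; 0% = median of DMSO wells and 100% = positive control at its reference dose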
Beta cell apopt = blocks beta cell apoptosis; INS-1E cytokine-induced death, ATP luminescence, 48 h; percent of positive-control rescue, neutral wells zero; 300,000 compounds, 0.8% hits; protection from apoptosis, % (concentration not given with the values);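 active means Every replicate reaches about 75%, or at least half do and their mean reaches it too, limit read from the data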;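 further: 0% = cytokine-treated negative control wells and 100% = positive control rescue; higher means more ATP so stronger rescue from cytokine killing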
NR3A LBD binder = NR3A (human) ligand-binding domain modulation; AID 1259313; 340,000 compounds, 2.5% hits; Tm shift relative to glycine control, % at 25 µM; NR3A LBD differential scanning fluorimetry, Tm shift; 0% = protein alone, 100% = glycine-bound protein;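 active means melting temperature shift of at least 10% of the positive control shift, at one fixed dose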
MPTP inh = inhibitors of mitochondrial permeability transition pore; isolated mouse mitochondria, Ca2+ swelling absorbance, 30 min; inhibition, % at 10 µM; 360,000 compounds, 1.4% hits; AID 602449;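 active means inhibition of 50% or more, scaled per plate between neutral and stimulator controls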;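 further: 0% = DMSO wells given calcium and 100% = 1 mM EGTA wells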
MPTP counter = Rhodamine 123 counter-screen of mitochondrial pore hits | shares compounds with MPTP inh | isolated mitochondria, membrane potential, Rhodamine 123 fluorescence | inhibition, % at 10 µM | 5,000 compounds, 78% hits | AID 624504; in the data active means inhibition above about 22%;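 further: 0% = DMSO vehicle and 100% = positive control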
MPTP swell DR = dose response confirmation of mitochondrial permeability transition pore inhibitors; 780 compounds, 58% hits; isolated mitochondria swelling, absorbance; AID 651561; shares compounds with MPTP inh; IC50, µM; in the data active means IC50 below about 20 µM
MPTP cs DR = counter-screen for mitochondrial permeability transition pore inhibitors, dose response; shares compounds with MPTP inh; isolated mitochondria counterscreen, fluorescence read-out; IC50, µM; 780 compounds, 49% hits; AID 651564; in the data active means IC50 below about 80 µM
The depositor's hits bear a star; i = inactive; x = not tested or not shown; + = active, no number; ! = a repeat was not active.

SMILES	Mdm2-MdmX inh	CSC inhib	SKKanGAS inh	Beta cell apopt	NR3A LBD binder	MPTP inh	MPTP counter	others
O=C(COc1ccc(Cl)cc1)Nc1ccc(Cc2ccncc2)cc1	8.2	27.9	-6.7	x	-0.7	75.3*	71.9*
CC(=O)c1c(C)[nH]c(C(=O)Nc2nc(-c3ccccc3)c(C)s2)c1C	-21.3	5.1	4.8	-2.3	3.9	79.0*	55.1*
CCSc1nsc(NC(=O)Nc2ccccc2Cl)n1	x	x	x	x	4.6	63.0*	89.8*
Cc1cc(C)nc(N/N=C/c2cc3c(cc2[N+](=O)[O-])OCO3)n1	7.2	0.3	-7.4	-2.7	-0.8	1.6	x
Cn1cc(S(=O)(=O)N2CCc3ccccc32)cc1C(=O)NC(C)(C)C	12.3	0.7	-3.0	41.0	-1.0	50.0*	79.5*
COc1ccccc1C(=O)Nc1ccnn1C1CCN(Cc2ncc[nH]2)CC1	10.7	-3.5	8.5	-8.9	1.2	-0.5	x
CCOc1ccc(NC(=S)NNC(=S)Nc2cccc(C(F)(F)F)c2)cc1	5.9	33.6	51.3*	23.6	20.1*	79.9*	56.5*
CCN(CC)c1ccc(NC(=O)c2ccccc2Br)cc1S(=O)(=O)Nc1ccccc1OC	-6.3	3.3	4.4	33.3	-10.2	6.6	x
O=C(CN1c2ccccc2Sc2ccccc21)NNC(=S)Nc1ccc(Cl)cc1	18.5	31.5	89.5*	9.3	33.0*	63.2*	50.5*
COc1cccc(C(=O)Nc2ccc3c(C)cc(=O)oc3c2)c1	-175.6	0.5	12.9	3.8	9.9	1.5	x
COc1cccc(CC(=O)Nc2cc(S(=O)(=O)N3CCOCC3)ccc2OC)c1	5.3	x	x	x	-0.9	0.6	x
c1ccc(-c2nc(SCc3nc4ccccc4[nH]3)c3oc4ccccc4c3n2)cc1	27.9	x	x	1.1	-3.1	50.4*	85.1*
COc1ccc(OCC(=O)C2CC2)c(C#N)c1	-23.0	-1.1	-4.7	0.0	-2.2	-0.2	x
O=C(CN1CCCCC1)Nc1nc(-c2ccccc2)cs1	-8.0	x	3.0	x	8.7	0.2	x
CCN(CC(=O)Nc1c(F)cccc1F)C(=O)c1cccc(S(=O)(=O)N(C)c2ccccc2)c1	-1.8	5.6	13.0	1.9	1.7	-0.1	x
N#CCCn1nc(-c2ccc(Br)cc2)cc1Nc1ccccc1NC(=O)C(F)(F)F	-6.7	4.3	7.6	-3.7	4.4	95.0*	83.7*
CC(C)Cn1c([N+](=O)[O-])nc2c1c(=O)[nH]c(=O)n2C	34.0	21.6	1.7	-8.4	3.8	1.0	x
COC(=O)COc1ccc(S(=O)(=O)NCc2ccncc2)cc1	26.2	6.4	9.5	-0.5	0.8	85.1*	86.7*
CC(C)(C)c1ccc(OCCCn2ccnc2)cc1	8.5	26.4	-1.1	15.0	0.3	+	10.5	MPTP swell DR=13.3*;MPTP cs DR=27.2*
CCN(CC(=O)Nc1c(F)cccc1F)C(=O)CCN1C(=O)c2cccc([N+](=O)[O-])c2C1=O	4.9	-3.2	-2.4	-9.1	1.0	-0.7	x
COc1ccc(CNC(=O)Nc2ccc([N+](=O)[O-])cc2)cc1	37.3	-1.4	5.2	-0.9	-16.4	99.2*	81.8*
Cc1cc(C)cc(-n2cccc2/C=C2/C(=N)N3C(=NC2=O)SN=C3S(C)(=O)=O)c1	21.2	72.3	70.8*	2.0	1.3	62.7*	49.6*
CC(C)C[C@H]1CNC(=S)N1CC1CCN(CCCC2CCCC2)CC1	x	x	x	x	1.2	-0.7	x
Cn1cccc1-c1cc(C(=O)N/N=C/c2ccc(F)cc2)[nH]n1	-4.2	x	2.5	5.7	8.8	-1.1	x
CCC(C)NC(=O)c1ccc2nc(Cc3ccc(OC)cc3)oc2c1 (centres undefined)	13.8	-9.0	-3.8	x	0.0	0.1	x
SMILES	Mdm2-MdmX inh	CSC inhib	SKKanGAS inh	Beta cell apopt	NR3A LBD binder	MPTP inh	MPTP counter	others
CCCCc1c(-c2ccccc2OC)ncn1CCc1ccccc1OC	x	x	x	x	x	80.5*	114.6*
Cc1ccccc1/C=N/n1c(-c2cc(-c3ccccc3)n[nH]2)n[nH]c1=S	-30.6	9.2	6.7	-2.8	-0.8	8.4	x
S=C(NCc1ccco1)Nc1ccc(Cl)c(Cl)c1	3.0	11.2	12.2	-5.8	10.6*	93.9*	89.6*
COC(=O)c1ccc(NC(=O)C2CCN(C(=O)Nc3ccccc3)CC2)cc1	-8.9	7.8	x	-1.4	0.9	1.0	x
CCCN(Cc1ccccc1)C(=S)Nc1cccc(C(F)(F)F)c1	3.9	16.7	0.6	4.4	-3.4	59.9*	63.3*
CCOc1ccc(CCNC(=O)c2ccc3nc(N4CCOCC4)sc3c2)cc1OCC	22.7	-9.3	-15.3	5.3	-0.9	3.1	x
Cc1cc(C(=O)CSc2nnc(-c3ccc4c(c3)OCO4)o2)c(C)n1-c1ccc(F)cc1	16.1	67.7	-4.1	-2.1	-1.8	94.4*	41.9*
CC(=O)c1ccc(C(=O)Nc2ccc(N3CCOCC3)cc2)cc1	5.9	0.5	-2.2	-2.9	1.5	-0.9	x
CCCCN(CCCC)CC(O)CN(c1cc([N+](=O)[O-])ccc1OC)S(=O)(=O)c1ccccc1 (centres undefined)	15.7	-5.1	-0.1	2.9	-7.5	76.1*	-8.4	MPTP swell DR=>100;MPTP cs DR=57.3*
CCN(CC)C(=O)c1oc2ccc(S(=O)(=O)N3CC(C)CC(C)C3)cc2c1C (centres undefined)	34.9	-4.9	-1.7	63.1	0.8	51.1*	75.4*
Cc1occc1C(=O)N(C)Cc1nc(-c2ccc(Cl)cc2)no1	13.3	18.3	0.3	3.2	-0.6	0.2	x
O=C(Nc1ccccc1)C1=C[C@@H](C2CC2)C[C@@H](OCCCCO)O1	-27.6	-8.9	-1.2	-3.1	-2.5	-2.4	x
C#CCOCCOCCOCCNc1nc(N2CCN(C(=O)[C@H](CCCCN)n3cc(CN)nn3)CC2)nc(N2CCN(C(=O)[C@H](CCCCN)n3cc([C@@H](N)[C@H](C)CC)nn3)CC2)n1	28.2	-6.1	x	-7.2	1.1	87.8*	-13.8	MPTP swell DR=6.44*;MPTP cs DR=64.6*
O=C(c1ccc([N+](=O)[O-])cc1)N1CCN=C1SCc1ccccc1	1.6	-5.6	3.5	-0.7	0.9	-1.1	x
CCCCCCCCCCCCCCCC(O)C(N)CO (centres undefined)	38.5	56.5	74.7*	x	-6.8	80.1*	-7.3
CCOc1cc(C2c3c(n[nH]c3C)C(=O)N2c2ccc(C)cc2)ccc1O (centres undefined)	4.5	-15.2	2.7	-2.7	-0.1	2.2	x
O=Cc1ccccc1-n1cncn1	12.5	12.5	5.6	-4.3	-0.9	0.7	x
COc1cccc(C(C)(O)c2nc(-c3ccc(C)c(C)c3)cs2)c1 (centres undefined)	x	x	x	x	x	14.7	x
Cn1c(SCC(=O)NCC2CCCO2)nnc1-c1ccc(Cl)cc1 (centres undefined)	-8.8	-11.2	x	-22.7	-0.3	-0.7	x
